The source of these data is PubChem BioAssay AID2685 (National Center for Advancing Translational Sciences (NCATS), 2010).

Out of some 320,000 compounds screened, about 2,100 (0.66%) were called active. Inconclusive results (about 53%) are left out. The call rests on the fitted dose curve; in most records, active means well fitted inhibition curve with a large enough effect in the signal ratio, with a control signal flat (not every such curve was filed as active); inconclusive means small, poorly fitted or top-dose-only effect, or effect the other way, or a change in a side signal; inactive means flat fitted curve, though single readings scatter; the % refers to the signal ratio. The sample as a whole holds a higher share of actives than the screen did.
Potency means the concentration at half of the fitted maximal effect.

This assay can be described thus: qHTS Assay for Lipid Storage Modulators in Drosophila S3 Cells.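 On cell number change: cells counted by Cell Tracker Red CMTPX staining in the red channel.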 On lipid storage change, negative = inhibition: on the % scale 0 is the no-effect control and ±100 the full control effect. Particulars: BODIPY lipid droplet fluorescence, 18-24 h, cells fed with added oleic acid; cell number change: measured here: cell count max response; series mostly up to 46.1 µM. The method in brief: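 Drosophila S3 cells loaded with oleic acid (400 uM, as added) and compounds at several concentrations; lipid droplets imaged by 488-nm laser-scanning cytometry, 500–530 nm intensity and object ratio to cell channel. Percent activity normalized to 20 uM Triacsin C.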
For `CCCS(=O)(=O)Nc1cccc(-c2cn3c(n2)SCC3)c1`, the Potency result is “inactive” and the cell number change worked out at -21.2%.

In the case of `CC(C)/C=N/Nc1nc2c(c(=O)n(C)c(=O)n2C)n1C`, the Potency entry was “inactive” and the cell number change is -4.59%.

Regarding `O=[N+]([O-])c1cccc(OCCN2CCC(Cc3ccccc3)CC2)c1`, the Potency result is “inactive” and the cell number change is 10.2%.

As to `CCOc1ccc(N(CC(=O)NC(C(C)C)C(C)C)S(=O)(=O)c2ccc(OC)c(OC)c2)cc1`, the Potency result is “inactive” and the cell number change turned out to be 14%.

For the molecule `CCC(O)CNc1nc(-n2nc(C)cc2C)nc2sc3c(c12)CCCC3` (stereo not drawn), the Potency result is “inactive” and the cell number change is 1.08%.

Turning to `CCN(CC)CCn1c(=N)n(CCO)c2ccccc21`, the Potency is 3.26 µM (active) and the cell number change came out at -11.1%.

`COc1ccccc1NC(=O)C(C)NS(=O)(=O)c1ccc(F)cc1` (stereo not drawn): the Potency entry is “inactive” and the cell number change is 6.54%.

Regarding `CCOc1ccc2ccccc2c1/C=N\NC(=O)c1ccc([N+](=O)[O-])cc1`, the Potency is 6.51 µM (active) and the cell number change worked out at -16.1%.

On to `CCOC(=O)[C@H]1[C@H]2COc3ccccc3[C@@H]2N2C(=O)c3cc(OC)ccc3NC(=O)[C@@]12C`, for which the Potency entry was “inactive” and the cell number change stood at -11.2%.

Consider `O=C(CSC1=NCCS1)N1CCN(c2ccc(Cl)cc2)CC1`, for which the Potency entry is “inactive” and the cell number change turned out to be 1.49%.

Consider `O=C(Nc1ccccc1Cl)/C(Cl)=C(\Cl)S(=O)c1ccccc1` (stereo not drawn), for which the Potency was 4.61 µM (active).

With `COC(=O)c1c(NC(=O)CC2Nc3ccccc3NC2=O)sc(C)c1C` (stereo not drawn), the Potency entry was “inactive” and the cell number change is 18.7%.

For `CN(CCCN1CCOCC1)C(=O)c1cc(COc2c(F)cccc2F)on1`, the Potency result is “inactive”.

`CSCC(=O)N1CCCC(CO)(CCCc2ccccc2)C1` (stereo not drawn): the Potency result is “inactive” and the cell number change is -13.7%.

For the molecule `O=C(CN1C(=O)CCS(=O)(=O)c2ccccc21)Nc1cccc(Cl)c1`, the Potency entry is “inactive” and the cell number change is -9.4%.

For the molecule `O=C(O)c1ccccc1-n1cnnn1`, the Potency entry is “inactive” and the cell number change worked out at -10.9%.

As for `CC(C)(C)OC(=O)NC(Cc1ccccc1)C(=O)NCCCC(=O)O` (stereo not drawn), the Potency result was “inactive” and the cell number change was found to be -14.4%.

Turning to `O=C(Nc1cccc(F)c1)NC1CCCCC1`, the Potency result was “inactive” and the cell number change stood at -7.64%.

`CN1CCN(C(=O)CCCN2C(=O)/C(=C/c3ccccc3)SC2=S)CC1`: the Potency is 8.2 µM (active) and the cell number change came out at 3.91%.

With `CC(=O)Nc1ccc(NC(=O)CSc2nnc(C3CC3)n2C)cc1`, the Potency entry is “inactive” and the cell number change was -6.84%.

Turning to `O=C(CSc1nnc2c(Cl)cc(Cl)cn12)N1CCN(S(=O)(=O)c2ccccc2)CC1`, the Potency entry is “inactive” and the cell number change was 0.68%.

Take `O=C1Nc2ccc(Cl)cc2C12OCCCO2`: the Potency entry was “inactive” and the cell number change was determined as 13.2%.

On to `O=C(CSc1ncnc2sccc12)Nc1ccc(S(=O)(=O)N2CCOCC2)cc1`, for which the Potency was 14.6 µM (active) and the cell number change is 4.37%.

Turning to `CN(C(=O)c1ccccc1Cl)c1ccccc1`, the Potency entry was “inactive”.

Take `CCCCOC(=O)C1C2C=CC3(CN(CCc4ccccc4)C(=O)C13)O2` (stereo not drawn): the Potency entry is “inactive” and the cell number change was -8.47%.

In the case of `CC1(C)CC2CC(C)(CN2S(=O)(=O)c2ccc(C(=O)Nc3ccc(Cl)c(S(=O)(=O)N4CCOCC4)c3)cc2)C1` (stereo not drawn), the Potency is 5.8 µM (active).

For the molecule `Oc1ccccc1-c1nc(NCc2ccccc2)c2ccccc2n1`, the Potency entry is “inactive” and the cell number change amounted to 2.04%.

`Cc1ccc2cc(CCNC(=O)c3ccc(S(=O)(=O)N4CCCCC4)cc3)c(=O)[nH]c2c1`: the cell number change came out at 17.8% and the lipid storage change, negative = inhibition is 20.6% [at 9.22 µM] (inactive).

Regarding `O=C1/C(=C\c2ccccc2)CCc2c1[nH]c1ccccc21`, the Potency result is “inactive”.

With `O=C(Cc1ccccc1Cl)NCCCn1ccnc1`, the Potency result is “inactive” and the cell number change is -1.19%.

As for `O=C(Cn1cnc2ccccc2c1=O)c1ccccc1`, the Potency entry was “inactive” and the cell number change worked out at -5.21%.

For `Cc1cc(NC(=O)C(C)SCC(=O)OC(C)C(=O)Nc2ccccc2C)no1` (stereo not drawn), the Potency entry was “inactive” and the cell number change came to 31.1%.

`CCN1CCN(CC(=O)Nc2ccc(N(C)C)cc2)CC1`: the Potency result is “inactive” and the cell number change is 14.8%.

For the molecule `CN(C)C(=O)C(NC(=O)c1ccccc1)=C(Cl)Cl`, the Potency entry was “inactive”.

As for `COc1ccc(C(=O)N2CCCC2)cc1S(=O)(=O)N1CCOCC1`, the Potency was 7.31 µM (active) and the cell number change amounted to 9.79%.

`NC(=O)c1ccccc1OCc1cccc2ccccc12`: the Potency result is “inactive”.

Regarding `CN(C)S(=O)(=O)c1cc(NC(=O)c2ccc(-n3ccnc3)c([N+](=O)[O-])c2)ccc1Cl`, the Potency is 20.6 µM (active) and the cell number change turned out to be 5.46%.

Consider `CCOC(=O)C1CCN(C(=O)Cn2cnc3sc(C)c(S(=O)(=O)N4CCOCC4)c3c2=O)CC1`, for which the Potency result is “inactive” and the cell number change is 1.25%.

Consider `Nc1cc(C(=O)OCC(=O)N2CCCC2=O)ccc1Cl`, for which the Potency result is “inactive”.

Regarding `CC(C(=O)NC1CCS(=O)(=O)C1)N1C(=O)/C(=C/c2ccc(Cl)cc2)SC1=S` (stereo not drawn), the Potency was 20.6 µM (active) and the cell number change is -12.5%.

In the case of `CCN(CC)c1ccc(C(=O)OCC(=O)Nc2cc3oc4ccccc4c3cc2OC)cc1`, the Potency entry is “inactive” and the cell number change is -0.812%.

Regarding `CN(CC1CCCO1)S(=O)(=O)c1ccc(C(=O)Nc2ccc3c(c2)OCO3)cc1` (stereo not drawn), the Potency entry was “inactive” and the cell number change amounted to 16.6%.

In the case of `CN(c1ccccc1)C(c1ccc(F)cc1)c1nnnn1CC1CCCO1` (stereo not drawn), the Potency entry is “inactive”.

Regarding `O=C(Nc1cc(Cl)ccc1-n1cncn1)c1ccc([N+](=O)[O-])o1`, the Potency entry is “inactive” and the cell number change is 8.28%.

In the case of `CCc1ccc2[nH]c(=O)c(CN(CCN(CC)CC)C(=O)Nc3ccccc3OC)cc2c1`, the Potency entry was “inactive” and the cell number change is 22.1%.

Turning to `O=C(O)CSc1nnc(-c2ccccc2O)n1Cc1ccccc1`, the Potency was 25.9 µM (active) and the cell number change was found to be 0.192%.
